Measured values reported in PubChem BioAssay AID720504 (National Center for Advancing Translational Sciences (NCATS), 2013).
In all, about 360,000 compounds went through this assay and about 10,000 (2.8%) were called active. Roughly 4% stayed inconclusive and do not appear here. The call rests on the fitted dose curve; in most records, active means well fitted inhibition curve with a large enough effect; inconclusive means small, poorly fitted or top-dose-only effect; inactive means flat fitted curve, though single readings scatter. This excerpt belongs to a sample that is enriched for actives.
Further: nearly all actives have a fitted effect of over 65% in size.
On the % scale 0 is the no-effect control and ±100 the full control effect; potency means the concentration at half of the fitted maximal effect.
Wherever max response, negative = inhibition is given: series mostly up to about 57 µM.

The compounds below were run against Serine/threonine-protein kinase PLK1 (Homo sapiens) (UniProt P53350) (assay: qHTS for Inhibitors of PLK1-PDB (polo-like kinase 1 - polo-box domain): Primary Screen). Settings: Plk1 PBD binding of FITC phosphopeptide, fluorescence polarization.
Sequence of Serine/threonine-protein kinase PLK1 (Homo sapiens) (P53350 whole entry, looked up, the tested form may be a part): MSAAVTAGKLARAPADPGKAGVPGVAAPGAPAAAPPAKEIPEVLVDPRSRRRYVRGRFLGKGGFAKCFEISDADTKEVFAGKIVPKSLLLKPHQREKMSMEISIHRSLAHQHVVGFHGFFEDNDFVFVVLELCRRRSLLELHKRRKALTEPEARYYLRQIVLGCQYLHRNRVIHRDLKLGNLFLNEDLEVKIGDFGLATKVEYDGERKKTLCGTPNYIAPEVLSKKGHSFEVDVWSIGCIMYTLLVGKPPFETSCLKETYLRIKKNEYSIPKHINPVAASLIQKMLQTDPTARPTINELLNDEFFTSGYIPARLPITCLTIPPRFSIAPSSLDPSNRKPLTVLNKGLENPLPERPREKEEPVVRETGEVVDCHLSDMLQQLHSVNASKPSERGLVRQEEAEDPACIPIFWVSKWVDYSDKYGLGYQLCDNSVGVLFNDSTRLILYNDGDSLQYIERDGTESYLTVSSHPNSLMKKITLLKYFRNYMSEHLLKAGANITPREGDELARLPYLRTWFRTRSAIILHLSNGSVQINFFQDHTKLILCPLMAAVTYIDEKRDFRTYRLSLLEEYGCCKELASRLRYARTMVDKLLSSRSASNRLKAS
In the case of `CCn1c(SCC(=O)Nc2sc(C)c(C)c2C#N)nnc1C1CC1`, the max response, negative = inhibition is reported as -26.7% (inactive).
In the case of `CCN1C(=O)[C@H]2[C@@H](c3ccc(C(F)(F)F)cc3)N[C@]3(CCCN(Cc4ccc(Br)cc4)C3=O)[C@H]2C1=O`, the max response, negative = inhibition is reported as -8.24% (inactive).
For `Cc1nc2c(OCc3cccc(Cl)c3)cccn2c1N(C)CC1CC1`, the max response, negative = inhibition was -10.4% (inactive).
`O=C(Nc1ccccc1-c1ccccc1)c1cccs1` was tested, and the Potency was 4.23 µM (active).
In the case of `Cc1ccc(SCC(=O)N2CCN(c3ccc(F)cc3)CC2)cc1`, the max response, negative = inhibition is reported as 4.7% (inactive).
With `c1ccc(-n2nc3ccccc3n2)cc1` the Potency was 29.9 µM (active).
In the case of `CCN(CC)S(=O)(=O)c1ccc(N(C)Cc2ccc(C(F)(F)F)cc2)nc1`, the Potency is reported as 29.9 µM (active).
`Cc1cn([C@H]2C[C@H](O)[C@@H](CNC(=O)[C@H](N)Cc3cccnc3)O2)c(=O)[nH]c1=O` was tested, and the max response, negative = inhibition was -0.77% (inactive).
For `COCCNC(=S)Nc1cc(S(=O)(=O)N2CCOCC2)ccc1N1CCCCC1`, the Potency was 2.99 µM (active).
In the case of `CCc1nc2ccc(C(=O)Nc3cc(-c4ccccc4)ccc3OC)cn2c1N(CC)CC(=O)N(C)C`, the max response, negative = inhibition is reported as -4.06% (inactive).
For `CC(C)CNC(=O)C1(C)CCCN1C(=O)CSc1ccccc1` (stereo not drawn), the max response, negative = inhibition was -9.29% (inactive).
For `CCOC(=O)c1sc(=NC(=O)/C=C/c2cccs2)n(C)c1C`, the Potency was 26.7 µM (active).
In the case of `COc1cc(C(=S)N2CCOCC2)cc(OC)c1OC(=O)c1ccc([N+](=O)[O-])cc1[N+](=O)[O-]`, the max response, negative = inhibition is reported as -24.3% (inactive).
In the case of `Nc1nc(Sc2ncccc2[N+](=O)[O-])n[nH]1`, the max response, negative = inhibition is reported as 4.21% (inactive).
With `Cc1ccc(S(=O)(=O)N2C[C@@H](C)[C@]3(C2)[C@H](O)[C@H](OC(=O)NCc2ccccc2)C[C@H]2C(=O)N(c4ccccc4)C(=O)[C@H]23)cc1` the max response, negative = inhibition was -4.82% (inactive).
In the case of `O=C1CSC(=S)N1/N=C/c1ccc(O)c([N+](=O)[O-])c1`, the Potency is reported as 23.8 µM (active).
For `CCOC(=O)c1c(NC(=O)C(C)Sc2c[nH]c3ccccc23)sc2c1CCC2` (stereo not drawn), the max response, negative = inhibition was -20.8% (inactive).
For `CC1(C)OC(=O)C2=C(C[C@@H](C3CC3)O[C@H]2c2ccc(Cl)cc2)O1`, the max response, negative = inhibition was -2.8% (inactive).
For `CS(=O)(=O)/C(C#N)=C/c1cccn1S(=O)(=O)c1ccc([N+](=O)[O-])cc1`, the max response, negative = inhibition was -19.8% (inactive).
For `CN(C)C(=O)c1cccc(-c2cnc3c(NC=O)cc(-c4ccc(C(=O)N5CCOCC5)cc4)cn23)c1`, the max response, negative = inhibition was -14.7% (inactive).
In the case of `CCOc1ccc(/C=N/NC(=O)CSc2ccccn2)cc1O`, the max response, negative = inhibition is reported as -2.2% (inactive).
`Cc1cc(C)n2c(Nc3c(C)cccc3C)c(CCc3ccccc3)nc2n1` was tested, and the max response, negative = inhibition was -7.58% (inactive).
`Cc1ccc(NC(=O)Cn2c(C)csc2=O)cc1` was tested, and the max response, negative = inhibition was -1.66% (inactive).
`CC(C)Oc1cc(F)ccc1-c1cc(C(=O)Nc2ccc(F)cc2)[nH]n1` was tested, and the max response, negative = inhibition was -4.13% (inactive).
For `COC(=O)[C@]12CCCCC=C1N(Cc1ccccc1)C(=O)[C@H](CC(=O)NCc1ccc(C)o1)C2`, the max response, negative = inhibition was -1.64% (inactive).
In the case of `O=C(c1ccc(N2CCCC2=O)cc1)N1CCN(c2ccc(C(F)(F)F)cc2[N+](=O)[O-])CC1`, the max response, negative = inhibition is reported as -12.4% (inactive).
In the case of `O=C(NNS(=O)(=O)Cc1ccccc1)c1ccc([N+](=O)[O-])cc1`, the max response, negative = inhibition is reported as -14.2% (inactive).
For `O=C(Cn1nnc(N2CCCCC2)n1)c1ccc(Cl)c(Cl)c1`, the max response, negative = inhibition was -14.1% (inactive).
For `COc1ccc(NC(=O)/C(C#N)=C\c2cc(OC)c(OCc3ccc(C(=O)O)cc3)cc2Br)cc1`, the Potency was 10.6 µM (active).
In the case of `Cc1ccccc1C#CC1=CC(=O)CC(C)(C)C1`, the max response, negative = inhibition is reported as -11.2% (inactive).
In the case of `CCCn1c(SCC(N)=O)nnc1C(C)C`, the max response, negative = inhibition is reported as -6.68% (inactive).
`CCOC(=O)c1cccc(NC(=O)CCc2nnc3ccc(N4CCOCC4)nn23)c1` was tested, and the max response, negative = inhibition was 2.15% (inactive).
For `CCOC(=O)C1=C(C)Nc2sc(C(=O)c3ccc(Br)cc3)c(N)c2C1c1ccc(C(=O)OC)cc1` (stereo not drawn), the max response, negative = inhibition was 3.24% (inactive).
In the case of `Cc1noc(C)c1NC(=O)N(C)C[C@@H]1Oc2cc(Br)ccc2S(=O)(=O)N([C@@H](C)CO)C[C@H]1C`, the max response, negative = inhibition is reported as 2.61% (inactive).
For `CCn1cc(C(=O)NCC2COc3ccccc3O2)c2cc(OC)c(OC)cc2c1=O` (stereo not drawn), the max response, negative = inhibition was -0.135% (inactive).
With `Cc1cc(NC(=O)CSc2nc3cc(Cl)ccc3c(=O)n2Cc2ccco2)no1` the Potency was 21.2 µM (active).
For `NC1=CC(=O)C(=O)c2cccnc21`, the max response, negative = inhibition was -7.35% (inactive).
With `COc1ccc(NC(=O)C2Cc3c(-c4cccc(NC(C)=O)c4)ccnc3O2)cc1OC` (stereo not drawn) the max response, negative = inhibition was -15.4% (inactive).
`COc1ccc(C(C)(O)c2nc(-c3ccc(C)c(C)c3)cs2)cc1` (stereo not drawn) was tested, and the max response, negative = inhibition was -4.12% (inactive).
In the case of `O=C(NCCN1CCN(C(=O)c2cccc([N+](=O)[O-])c2)CC1)C(=O)NCc1ccc(Cl)cc1`, the max response, negative = inhibition is reported as 2.99% (inactive).
For `Nc1[nH]c(C(=O)c2ccccc2)c(-c2ccncc2)c1C(=O)NCc1cccc2ccccc12`, the max response, negative = inhibition was -5.24% (inactive).
For `Cn1c(SCC(=O)Nc2nccs2)nnc1-c1cccnc1`, the max response, negative = inhibition was -6.93% (inactive).
`CCCNC(=O)C1(C)CCN(C(=O)c2ccccc2OC(F)(F)F)C1` (stereo not drawn) was tested, and the max response, negative = inhibition was 1.6% (inactive).
`COc1ccc(C)cc1NC(=O)NCc1ccccn1` was tested, and the max response, negative = inhibition was 3.53% (inactive).
For `S=c1[nH]c2ccccc2c2ccccc12`, the Potency was 18.9 µM (active).
For `Cc1ccc(C(=O)/C=C/Nc2ccc(S(=O)(=O)Nc3onc(C)c3C)cc2)cc1`, the max response, negative = inhibition was -13.9% (inactive).
`CC1=CC(=C(C#N)c2nc3ccccc3s2)C=C(C)N1c1ccc(F)cc1F` was tested, and the Potency was 21.2 µM (active).
For `CC(=O)c1c(C)[nH]c(=S)c(C#N)c1-c1ccc(F)cc1`, the max response, negative = inhibition was -8.58% (inactive).
With `O=C(c1ccccc1Oc1ccccc1)N1CCN(c2ccc(F)cc2)CC1` the Potency was 26.7 µM (active).
For `COC(=O)C1=C(C)N(C)C(=S)NC1c1ccccc1` (stereo not drawn), the max response, negative = inhibition was -7.92% (inactive).
`Cn1c(Nc2ccc(F)cc2)nc2cc(-c3ccsc3)sc2c1=O` was tested, and the max response, negative = inhibition was -9.36% (inactive).
For `CC(=O)Nc1ccc(C=Cc2ccc([N+](=O)[O-])cc2)cc1`, the max response, negative = inhibition was -17.4% (inactive).
In the case of `Cc1cc2nc(-c3ccc(F)cc3)c(Cc3ccsc3)n2c(C)c1Br`, the max response, negative = inhibition is reported as -4.34% (inactive).
`COC(=O)c1c(NC(=O)C2CC(C)=C(C)CC2C(=O)O)sc2c1CCCCC2` (stereo not drawn) was tested, and the max response, negative = inhibition was -20.4% (inactive).
For `O=C1c2ccccc2C(=O)N1CCCCCCN1C(=O)c2ccccc2C1=O`, the max response, negative = inhibition was -2.55% (inactive).
`O=C(CC(CC(=O)c1ccccc1)c1ccco1)c1ccccc1` was tested, and the max response, negative = inhibition was 13.6% (inactive).
For `O=C(COc1ccc(S(=O)(=O)N2CCCC2)cc1[N+](=O)[O-])N1CCCCC1`, the max response, negative = inhibition was 0.94% (inactive).
In the case of `O=C(Nc1cccc(Cc2ccccc2)c1)Nc1ccc2nc([C@@H]3O[C@H](CO)[C@@H](O)[C@H](O)[C@H]3O)[nH]c2c1`, the max response, negative = inhibition is reported as -5.78% (inactive).
`Cc1cccc(C(=O)NC2CCN(CC(=O)Nc3cccc(Cl)c3)CC2)c1` was tested, and the max response, negative = inhibition was -8.54% (inactive).
With `OC[C@@H]1CN(Cc2ccc(-c3ccccc3)cc2)C[C@H](n2cnc3c(NC4CCCC4)ncnc32)O1` the max response, negative = inhibition was 4% (inactive).
With `COc1ccc(CC(N)c2csc(NC(=O)Nc3ccc(C(C)C)cc3)n2)cc1` (stereo not drawn) the max response, negative = inhibition was -5.6% (inactive).
In the case of `CCOc1ccc(N2CC(C(=O)NCc3ccccn3)CC2=O)cc1` (stereo not drawn), the max response, negative = inhibition is reported as 6.65% (inactive).
For `O=C(COc1ccc(S(=O)(=O)Nc2cccc(C(F)(F)F)c2)cc1)N1CCOCC1`, the max response, negative = inhibition was -3.59% (inactive).
In the case of `Nc1nc(CSc2nnnn2-c2ccccc2)nc(Nc2ccccc2)n1`, the max response, negative = inhibition is reported as 0.127% (inactive).
For `CN(Cc1c(F)cccc1Cl)C(=O)COC(=O)Cn1cnc2ccccc2c1=O`, the max response, negative = inhibition was -0.103% (inactive).
With `O=C(NCCS(=O)(=O)N1CCN(c2ccccc2)CC1)c1cc(=O)c2ccccc2o1` the max response, negative = inhibition was -10.4% (inactive).
`C[C@H](CO)N1C[C@H](C)[C@@H](CN(C)S(=O)(=O)c2ccc(F)cc2)OCc2cnnn2CCCC1=O` was tested, and the max response, negative = inhibition was -19.3% (inactive).
With `Cn1c(=O)[nH]c(=O)c2c1[nH]c(=S)n2Cc1ccccc1` the Potency was 23.8 µM (active).
For `O=C(CSc1nnnn1C1CCCC1)N1CCCCC1`, the max response, negative = inhibition was -1.23% (inactive).
For `COc1ccc(N2CCN(C(=O)C3CCN(C(=O)c4ccccc4Cl)CC3)CC2)cc1`, the max response, negative = inhibition was 1.62% (inactive).
`Nc1ncnc2c1ncn2[C@@H]1O[C@H](CNC(=O)[C@H](N)Cc2cccnc2)[C@@H](O)[C@H]1O` was tested, and the max response, negative = inhibition was -2.93% (inactive).
`CC1(C(=O)Nc2cccnc2)Cc2c(-c3ccccc3)ccnc2O1` (stereo not drawn) was tested, and the max response, negative = inhibition was -6.2% (inactive).
For `CC1(C(=O)O)CCN1C(=O)/C=C/c1ccccc1` (stereo not drawn), the max response, negative = inhibition was -4.73% (inactive).
In the case of `COc1ccc(Cl)cc1-c1cc(C(=O)Nc2cc(OC)c(OC)c(OC)c2)[nH]n1`, the max response, negative = inhibition is reported as -0.229% (inactive).
With `COC(=O)c1c(NC(C)=O)sc(C(=O)Nc2ccccc2OC)c1C` the Potency was 21.2 µM (active).
In the case of `COc1ccc(CNC(=O)COC(=O)C2=Cc3ccccc3OC2)cc1`, the Potency is reported as 13.4 µM (active).
In the case of `NNC(=O)c1cnn(-c2ccccc2)c1C(F)(F)F`, the max response, negative = inhibition is reported as -2.55% (inactive).
`COc1cccc(-n2c(=S)sc3c(=O)n(-c4ccccc4OC)c(SCC4OCCO4)nc32)c1` was tested, and the max response, negative = inhibition was 4.69% (inactive).
For `CN(C)c1nc(Nc2ccc(Cl)c(Cl)c2)nc(N(C)C)n1`, the Potency was 2.99 µM (active).
With `O=C(CN1C(=O)NC2(CCc3ccccc32)C1=O)NC1CCCCC1` (stereo not drawn) the max response, negative = inhibition was 2.51% (inactive).
For `COC(=O)C1=CN(c2c(C)cc(C)cc2C)C(N)=C(C#N)C1c1cccc(F)c1` (stereo not drawn), the max response, negative = inhibition was 0.842% (inactive).
In the case of `Cc1ccc(S(=O)(=O)N2CC(=O)Nc3ccccc32)cc1C`, the max response, negative = inhibition is reported as -4.98% (inactive).
In the case of `O=C(CNc1ccc(F)cc1F)NC(=O)NCc1ccco1`, the max response, negative = inhibition is reported as -20.1% (inactive).
